Where “and” joins values, the source holds several entries; their conditions need not be identical. Equal entries are not always repeated. About 83,000 compounds went through this panel and 20% of them were active in at least one assay; those are over-represented in the sample as a whole.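 Negative percent growth values reflect cell death: -40 means 40% of the cells present at the start died, and -100 means all died.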 Calls of active or inactive are those of the source. How the source made its calls: active means growth percent below 10; inactive means the rest. Where a SMILES comes first, the peptide text is derived from it. [ ]: non-standard residue; d: D form. ξ: configuration not given here. ξV = CC(C)C(N)C(=O)O
Experiments:
Assay in all cases: NCI-60 one-dose screen, 48 h (100 = growth as untreated, 0 = no growth, -100 = all killed)
NCI-H23 lung = settings: 10 µM
HOP-62 NSCLC = settings: 10 µM
NCI-H460 lung = settings: 10 µM
NCI-H522 lung = settings: 10 µM unless noted
786-0 renal = settings: 10 µM
COLO 205 colon = settings: 10 µM
NCI-H226 lung = settings: 10 µM
HOP-92 NSCLC = settings: 10 µM
A549/ATCC NSCLC = settings: 10 µM

SMILES | growth (NCI-H23 lung) | growth (HOP-62 NSCLC) | growth (NCI-H460 lung) | growth (NCI-H522 lung) | growth (786-0 renal) | growth (COLO 205 colon) | growth (NCI-H226 lung) | growth (HOP-92 NSCLC) | growth (A549/ATCC NSCLC)
O=C1C=C(O)c2ccccc2C1=O.[Ag] | 91.8% (inactive) | 98.3% (inactive) | 94.7% (inactive) | -34.4% (active) | 104% (inactive) | 78.8% (inactive) | – | – | –
C[n+]1c2cc(N)ccc2cc2ccc(N)cc21 | – | – | – | – | – | – | -14.9% (active) [middle of 4 runs] | 43.9% (inactive) and 8.02% (active) and -29.2% (active) | –
CC(C)C(NC(=O)CN)C(=O)O (configuration not stated) (H-Gly-[ξV]-OH) | 101% (inactive) and 106% (inactive) | 106% (inactive) and 98% (inactive) | – | 95.9% (inactive) and 89.7% (inactive) | 95.1% (inactive) and 106% (inactive) | – | 102% (inactive) and 100% (inactive) | 102% (inactive) | 95% (inactive) and 99.2% (inactive)
CCCCCC(C)c1ccc(O)c(C)c1 (configuration not stated) | 104% (inactive) | 98.4% (inactive) | – | 88.2% (inactive) | 93.6% (inactive) | – | 96% (inactive) | 98% (inactive) | 113% (inactive)
